About 83,000 compounds went through this panel and 20% of them were active in at least one assay; those are over-represented in the sample as a whole.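 Single-dose data. Exposure time 48 hours. Values below 10 considered active.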 Values without a mark were called inactive. Active and inactive are the calls of the source.

What all share (test): NCI-60 one-dose screen, 48 h (100 = growth as untreated, 0 = no growth, -100 = all killed)
One experiment has as its system NCI-H23 lung. The settings on record: 10 µM unless noted.
The next experiment deals with NCI-H226 lung. The conditions noted are these: 10 µM unless noted.
The subject of the next experiment is NCI-H322M lung. The settings on record: 10 µM unless noted.
In a further experiment the test system is HOP-62 NSCLC. The conditions noted are these: 10 µM unless noted.
For another experiment, the system named is NCI-H460 lung. The settings on record: 10 µM unless noted.
The next experiment deals with HOP-92 NSCLC. The settings on record: 10 µM unless noted.
The test system of a further experiment is NCI-H522 lung. The conditions noted are these: 10 µM unless noted.
The next experiment deals with A549/ATCC NSCLC. The settings on record: 10 µM unless noted.
The next experiment deals with 786-0 renal. The settings on record: 10 µM unless noted.
A further experiment relates to COLO 205 colon. The settings on record: 10 µM unless noted.
Another experiment has as its system DU-145 prostate. The settings on record: 10 µM unless noted.
In another experiment the test system is K-562 leukemia. The conditions noted are these: 10 µM unless noted.
A further experiment deals with MALME-3M melanoma. The settings on record: 10 µM unless noted.
A further experiment concerns MDA-MB-231 breast. The settings on record: 10 µM unless noted.
A further experiment deals with RXF 393 renal. The conditions noted are these: 10 µM unless noted.
For a further experiment, the system named is SF-268 CNS. The conditions noted are these: 10 µM unless noted.
The test system of a further experiment is SF-295 CNS. The settings on record: 10 µM unless noted.
In a further experiment the test system is SF-539 CNS. The conditions noted are these: 10 µM unless noted.
The next experiment relates to UACC-257 melanoma. The settings on record: 10 µM.
A further experiment deals with M14 melanoma. The settings on record: 10 µM unless noted.

As for `O=C(NNc1nc2cc(F)c(F)cc2n2cccc12)c1ccncn1`, the growth with NCI-H23 lung was 18.3%; with NCI-H226 lung it was 16.2%; in the experiment with NCI-H322M lung, 28.9%; in the experiment on HOP-62 NSCLC it was 26.8%; in the experiment on NCI-H460 lung, 9.5% (active); in the experiment with HOP-92 NSCLC it was 62.7%. Also, the growth in the experiment with NCI-H522 lung is 2.02% (active); with A549/ATCC NSCLC, 18%; in the experiment with 786-0 renal, 11.9%; in the experiment with COLO 205 colon it was 19.9%; with DU-145 prostate, 22.2%; in the experiment with K-562 leukemia, 16.1%. The growth in the experiment on MALME-3M melanoma was 34.4%; in the experiment on MDA-MB-231 breast, 36.4%; in the experiment on RXF 393 renal, 30.4%; in the experiment on SF-268 CNS it was 18.7%; in the experiment on SF-295 CNS it was 15.9%; in the experiment with SF-539 CNS, 6.94% (active). Moreover, the growth was 15.7% with UACC-257 melanoma and 12.9% with M14 melanoma.
Regarding `CCN1C(=O)N(CC)C2SC(N/N=C/c3ccccc3F)=NC21` (stereo not given), the growth in the experiment on NCI-H23 lung was 31.6%; with NCI-H226 lung, 45.1%; in the experiment with NCI-H322M lung, 53.3%; in the experiment with HOP-62 NSCLC, 30.9%; in the experiment with NCI-H460 lung it was 4.97% (active); with HOP-92 NSCLC, 8.68% (active). Further, the growth with NCI-H522 lung is -35.6% (active); in the experiment with A549/ATCC NSCLC, 27.3%; in the experiment on 786-0 renal, 30.6%; with COLO 205 colon, -47.6% (active); with DU-145 prostate, 16.6%; in the experiment with K-562 leukemia, 9.76% (active). For the same compound, the growth in the experiment on MALME-3M melanoma is 71.1%; in the experiment with MDA-MB-231 breast, 24.1%; with RXF 393 renal it was 46.4%; in the experiment with SF-268 CNS it was 45.4%; in the experiment with SF-295 CNS it was 11.6%; with SF-539 CNS, -16.7% (active). Also, the growth was 61% with UACC-257 melanoma and 17.2% in the experiment on M14 melanoma.
With `C=C(C)[C@@H]1CC[C@]2(COS(C)(=O)=O)CC[C@]3(C)[C@H](CC[C@@H]4[C@@]5(C)CCCNC(C)(C)[C@@H]5CC[C@]43C)[C@@H]12`, the growth is 82% in the experiment with NCI-H23 lung; 86.5% in the experiment with NCI-H226 lung; 94.7% in the experiment with NCI-H322M lung; 101% in the experiment on HOP-62 NSCLC; 13.5% in the experiment on NCI-H460 lung; 76.4% in the experiment on HOP-92 NSCLC. Besides, the growth in the experiment on NCI-H522 lung was 85.4%; in the experiment on A549/ATCC NSCLC, 54.2%; in the experiment with 786-0 renal, 91.5%; in the experiment with COLO 205 colon, 0.735% (active); in the experiment on DU-145 prostate it was 42.1%; with K-562 leukemia, 1.12% (active). Further, the growth is 97% with MALME-3M melanoma; 91.6% in the experiment on MDA-MB-231 breast; 85.3% with RXF 393 renal; 106% in the experiment with SF-268 CNS; -40.1% (active) with SF-295 CNS; 84.9% with SF-539 CNS. In addition, the growth is 107% with UACC-257 melanoma and 84% in the experiment on M14 melanoma.
For the compound `N/C(=N\OC(=O)CSc1nc2ccccc2s1)c1ccc(Cl)cc1`, the growth is 97.7% in the experiment on NCI-H23 lung; 98% in the experiment with NCI-H226 lung; 101% with NCI-H322M lung; 88.2% with HOP-62 NSCLC; 108% with NCI-H460 lung; 98% with HOP-92 NSCLC. Also, the growth was 95% with NCI-H522 lung; 103% with A549/ATCC NSCLC; 102% in the experiment on 786-0 renal; 106% with COLO 205 colon; 105% in the experiment on DU-145 prostate; 99.1% in the experiment on K-562 leukemia. For the same compound, the growth is 105% with MALME-3M melanoma; 92% with MDA-MB-231 breast; 122% with RXF 393 renal; 96.2% with SF-268 CNS; 104% with SF-295 CNS; 95.5% in the experiment on SF-539 CNS. Moreover, the growth is 104% with UACC-257 melanoma and 100% in the experiment on M14 melanoma.
Regarding `COc1ccc(S(=O)(=O)n2cc(C=O)c3ccccc32)c(OC)c1`, the growth was 79.4% in the experiment with NCI-H23 lung; 70.6% in the experiment with NCI-H226 lung; 102% in the experiment with NCI-H322M lung; 77.9% with HOP-62 NSCLC; 98.5% in the experiment with NCI-H460 lung; 43.3% in the experiment with HOP-92 NSCLC. Also, the growth in the experiment with NCI-H522 lung is 97.7%; in the experiment with A549/ATCC NSCLC, 93.2%; in the experiment with 786-0 renal it was 94.2%; in the experiment with COLO 205 colon it was 108%; in the experiment with DU-145 prostate it was 103%; with K-562 leukemia, 14.4%. Further, the growth with MALME-3M melanoma is 79.7%; in the experiment with MDA-MB-231 breast, 95.5%; in the experiment with RXF 393 renal, 95.3%; with SF-268 CNS it was 73.6%; in the experiment with SF-295 CNS, 99.9%; in the experiment on SF-539 CNS it was 78.6%. The growth is 82.5% in the experiment with UACC-257 melanoma and 52.8% in the experiment with M14 melanoma.
Regarding `COc1cc(C2CC(c3ccc(Nc4nc(NCCO)nc(Nc5ccc(Cl)cc5)n4)cc3)=Nc3c(N)nc(N)nc3N2)cc(OC)c1OC` (stereo not given), the growth with NCI-H23 lung is 74%; in the experiment with NCI-H226 lung it was 81.7%; in the experiment with NCI-H322M lung, 82.2%; in the experiment on HOP-62 NSCLC, 43.3%; in the experiment on NCI-H460 lung, 56.3%; with HOP-92 NSCLC, 43.5%. Besides, the growth in the experiment on NCI-H522 lung was 60.7%; in the experiment on A549/ATCC NSCLC, 103%; in the experiment with 786-0 renal, 46.9%; in the experiment with COLO 205 colon, 90.4%; with DU-145 prostate, 65.7%; in the experiment on K-562 leukemia, 16.4%. Besides, the growth is 85.7% in the experiment on MALME-3M melanoma; 60.6% with MDA-MB-231 breast; 45% in the experiment on RXF 393 renal; 63% in the experiment on SF-268 CNS; 77.6% in the experiment on SF-295 CNS; 80.1% in the experiment with SF-539 CNS. The growth with UACC-257 melanoma is 92.1%; with M14 melanoma, 81.2%.
In the case of `Cn1cc2c(c1)-c1c(sc3nc(-c4ccc(NC(=O)Nc5cc(C(C)(C)C)on5)cc4)cn13)CC2`, the growth in the experiment on NCI-H23 lung is 50.7%; in the experiment on NCI-H226 lung, 51.8%; in the experiment on NCI-H322M lung it was 75.6%; with HOP-62 NSCLC, 16.7%; in the experiment with NCI-H460 lung it was 27.5%; in the experiment on HOP-92 NSCLC, 42.8%. The growth was 81.5% with NCI-H522 lung; 64.5% with A549/ATCC NSCLC; -3.49% (active) in the experiment on 786-0 renal; 45.6% in the experiment on COLO 205 colon; 57.9% with DU-145 prostate; 15.3% in the experiment with K-562 leukemia. The growth in the experiment on MALME-3M melanoma was 66.2%; with MDA-MB-231 breast, 49.8%; in the experiment with RXF 393 renal, -23.4% (active); with SF-268 CNS, 50.5%; with SF-295 CNS, -41% (active); with SF-539 CNS, 22.3%. In addition, the values for the growth in the experiment with UACC-257 melanoma and in the experiment on M14 melanoma were 93.1% and 60.5%, respectively.

The values above are taken from PubChem BioAssay (NCI).
